# CYP2C19 inhib = inhibitors of human CYP2C19; AID 778; CYP2C19 Supersomes, luciferin-H EGE luminescence, 30 min; inhibition, % at 5 µM; 96,000 tested, 21% active;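 active means CYP2C19 inhibition above a set limit at 5 µM in the primary screen, cut at about 50% in these data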;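 further: plate controls were negative control wells for no effect and 2.5 mM tranylcypromine positive control for full effect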
# CYP2C9 inh = blocks human cytochrome P450 2C9. P11712. CYP2C9 Supersomes, luciferin-H conversion, luminescence. inhibition, % at 5 µM. 96,000 tested, 20% active. AID 777;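 active means blocking of liver enzyme CYP2C9 beyond about 50% at 5 µM, limit read from the data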
# Target sequence (P11712 whole entry, looked up): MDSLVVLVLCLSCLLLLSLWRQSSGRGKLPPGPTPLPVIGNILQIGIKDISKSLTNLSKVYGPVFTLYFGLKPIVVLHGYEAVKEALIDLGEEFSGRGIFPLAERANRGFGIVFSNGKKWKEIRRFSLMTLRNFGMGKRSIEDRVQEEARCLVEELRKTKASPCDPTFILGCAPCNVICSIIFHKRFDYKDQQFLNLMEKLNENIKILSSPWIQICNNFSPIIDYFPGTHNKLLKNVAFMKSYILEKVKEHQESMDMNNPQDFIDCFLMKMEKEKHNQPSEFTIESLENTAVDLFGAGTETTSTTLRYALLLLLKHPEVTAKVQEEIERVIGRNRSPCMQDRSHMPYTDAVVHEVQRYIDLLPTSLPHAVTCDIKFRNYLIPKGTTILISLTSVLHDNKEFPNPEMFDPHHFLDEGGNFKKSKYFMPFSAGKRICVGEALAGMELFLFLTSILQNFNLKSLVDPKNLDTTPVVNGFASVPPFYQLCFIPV
# CYP2C9 activ = CYP2C9 (human) activation; recombinant CYP2C9, luciferin-H conversion, luminescence; hits give high values; factor 1 = untreated enzyme, 0 = blocked; activation factor at 5 µM; 96,000 tested, 1.4% active; AID 1024;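 active means activation factor of 2 or more for CYP2C9 at a 5 µM dose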;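 further: 0 = sulfaphenazole-blocked wells and 1 = vehicle-only wells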
# Cav3 T inh = inhibitors of human Cav3.2 T-type calcium channel | Cav3.2-expressing cells, Fluo-4 calcium fluorescence FDSS; hits give low values | B-score at 10 µM | AID 449739 | 100,000 tested, 4% active;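 active means single-dose well whose peak fluorescence ratio is a statistical outlier from its plate by either plate-standardised score or position-corrected B-score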
# CYP2C19 act = cytochrome P450 2C19 (human) activation | P33261 | recombinant CYP2C19, luciferin-H EGE luminescence; hits give high values; 0 = fully inhibited enzyme, 1 = untreated enzyme | activation factor at 5 µM | 96,000 tested, under 10 active | AID 1025;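 active means activation factor of at least 2 at 5 µM in the primary screen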;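 further: 0 = wells with 2.5 mM tranylcypromine and 1 = vehicle-only wells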
# * hit, by the source's call; x = no result given. This is a sample that favours compounds with a hit; in the whole collection about 27% have one here.
SMILES,CYP2C19 inhib,CYP2C9 inh,CYP2C9 activ,Cav3 T inh,CYP2C19 act
COc1ccccc1-n1c(SCC(=O)N2CCOCC2)nc(O)c(Cc2ccccc2)c1=O,-18,-18,1.2,-0.75,1.2
Cc1csc2ncc(C(=O)NC(C)c3ccccc3)c(=O)n12 (stereo not given),48,-36,1.4,-0.31,0.5
CCOc1ccc(CCN2C(=O)C3C4C=CC(C4)C3C2=O)cc1OCC (stereo not given),53*,9,0.9,0.022,0.5
CC1CCCCC1NC(=O)CCn1c(=O)oc2ccccc21 (stereo not given),x,x,x,0.62,x
NC(=O)Cn1c2[n+](c3ccccc31)CC(O)CS2 (stereo not given),-19,-13,1.1,0.78,1.2
Cc1ccc(S(=O)(=O)C2CCOC2=O)cc1 (stereo not given),-2,9,0.9,0.14,1
COc1ccc2occ(C(=O)c3cccs3)c2c1,75*,53*,0.5,-1.6,0.2
Nc1ccc(Oc2ccc3nc(-c4ccccc4)c(-c4ccc([N+](=O)[O-])cc4)nc3c2)cc1,18,56*,0.4,0.062,0.8
CCOC(=O)CC(NC(=O)c1cccs1)c1ccc(OCC)cc1 (stereo not given),52*,65*,0.3,0.62,0.5
CC(C)(C)NS(=O)(=O)c1ccc2nc(NC(=O)Cc3cccs3)sc2c1,50*,88*,0.1,-4.2*,0.5
O=C(CSc1nc(-c2ccccc2)cs1)N1CCN(C(=O)c2ccco2)CC1,62*,-16,1.2,-0.43,0.4
O=[N+]([O-])c1ccc(Sc2ccc(Cl)c(Cl)c2)nc1,6,-2,1,-0.2,0.9
Cc1ccc2c(CN3CCN(Cc4ccc5c(c4)OCO5)CC3)cc(=O)oc2c1C,14,-7,1.1,-0.37,0.9
CCN(CC)S(=O)(=O)c1cccc(-c2nnc(SC(C)C#N)n2Cc2ccccc2)c1 (stereo not given),61*,64*,0.4,-0.11,0.4
c1csc(Cc2nn3c(-c4ccncc4)nnc3s2)c1,98*,80*,0.2,0.66,0
O=[N+]([O-])c1cccc(/C=N/Nc2nccnc2Cl)c1,60*,20,0.8,-0.029,0.4
COc1cccc(-c2noc(N)c2C#N)c1,10,11,0.9,0.63,0.9
Cc1cc(C)c(S(=O)(=O)Nc2cccc3nsnc23)c(C)c1,49,83*,0.2,x,0.5
Cc1ccc(S(=O)(=O)N2CCN(S(=O)(=O)N3CCCCC3)CC2)cc1,-6,-5,1.1,-0.41,1.1
COCCNC(C(=O)Nc1cc(Cl)cc(Cl)c1)c1ccccc1 (stereo not given),54*,70*,0.3,-5.2*,0.5
Cc1cc(-c2nsc(=O)o2)c(S(C)(=O)=O)s1,10,17,0.8,x,0.9
COC(=O)c1ccc(C(=O)OC)c(NC(=O)CSc2ccccn2)c1,48,47,0.5,-1.4,0.5
COc1cccc(N2CCCn3c2nc2c3c(=O)n(CCN3CCOCC3)c(=O)n2C)c1,1,-11,1.1,-0.077,1
COC(=O)c1[nH]c2ccc(C)cc2c1NC(=O)CN1CCc2cc(OC)c(OC)cc2C1,67*,81*,0.2,0.81,0.3
Cc1ccc(C(=O)OCC(=O)NC(=O)c2cccn2C)cc1,14,1,1,0.5,0.9
SMILES,CYP2C19 inhib,CYP2C9 inh,CYP2C9 activ,Cav3 T inh,CYP2C19 act
COc1ccccc1C(=O)Nc1ccc(N2CCN(Cc3ccccc3)CC2)cc1,7,-145,2.5*,-2.8,0.9
Cn1c(=O)[nH]c(=O)c2c1nc(NCCCO)n2CCCc1ccccc1,10,10,0.9,-0.2,0.9
CCCCC(=O)Nc1cccc(NC(=O)c2ccc(Br)o2)c1,70*,93*,0.1,-0.3,0.3
COC(=O)c1ccc(NS(=O)(=O)c2cccc3cccnc23)cc1,-5,8,0.9,0.39,1.1
CC(C)CCN(C)C1CCN(S(=O)(=O)c2ccc(F)cc2)CC1,3,7,0.9,1.4,1
COc1ccccc1OCc1ccc(C(=O)NCC2CCCO2)o1 (stereo not given),28,20,0.8,0.26,0.7
CCOC(=O)CC1=C(C(=O)OCC)C(c2ccc(OC)cc2OC)C(C#N)=C(N)O1 (stereo not given),49,64*,0.4,-0.028,0.5
COc1ccc(N2CCN(C(=O)c3ccc(OCC4CCCO4)cc3)CC2)cc1 (stereo not given),-22,6,0.9,-0.15,1.2
O=C(CSC1=NCCS1)Nc1ccc(S(=O)(=O)NC2CCCCC2)cc1,24,56*,0.4,-2.1,0.8
CC1(c2ccccc2)CC2CC(c3ccccc3)N1O2 (stereo not given),92*,54*,0.5,-0.39,0.1
O=C(c1ccc(CS(=O)(=O)c2ccc(Br)cc2)o1)N1CCOCC1,-4,-6,1.1,-0.0081,1
CC(C)(Oc1ccc(Cl)cc1)C(=O)OCC(=O)N1CCCC1,28,10,0.9,-0.1,0.7
CCOC(=O)c1c(C)[nH]c(C(=O)COC(=O)C2CC(=O)N(Cc3ccccc3)C2)c1C (stereo not given),42,42,0.6,-0.036,0.6
Cc1cc(=O)[nH]c(SCC(=O)Nc2nc(-c3ccccc3)cs2)n1,22,60*,0.4,x,0.8
Cc1cc(C(=O)OCC(=O)Nc2cc(C)on2)c2ccccc2n1,56*,21,0.8,0.22,0.4
O=C(CC(c1ccccc1)C1CCCCC1=O)c1ccco1 (stereo not given),x,x,x,0.022,x
CCOc1nc(N=C(N)N)nc2c(C)cccc12,11,11,0.9,x,0.9
O=C(ON=C1CCN(S(=O)(=O)c2ccccc2)CC1)c1ccc(F)cc1,x,x,x,-0.34,x
COCCSc1ccccc1C(=O)NCc1ccco1,24,-10,1.1,-0.16,0.8
CCOC(=O)C1=NN(c2ccc(C)cc2)C2(S1)SC(C(C)=O)=C(C)N2c1ccccc1 (stereo not given),39,54*,0.5,-3.4,0.6
CCCC(c1nnnn1CS(=O)(=O)c1ccc(C)cc1)N1CCN(c2ccccc2)CC1 (stereo not given),27,62*,0.4,-3.5,0.7
Cc1cccc(NS(=O)(=O)c2ccc(C3CCCCC3)cc2)c1,69*,44,0.6,-4.5*,0.3
CCOc1ncccc1C(=O)OCC(=O)NCCc1ccccc1,68*,16,0.8,0.62,0.3
COc1cccc(-c2nc(-c3ccccn3)no2)c1OC,90*,38,0.6,0.76,0.1
CCOC(=O)c1nc[nH]c1C,0,-2,1,-0.25,1
COC(=O)C(C)Sc1nc2c(c(=O)[nH]c(=O)n2C)n1CCC(C)C (stereo not given),x,x,x,1.6,x
CCNC(=O)N1CCOCC1,0,5,1,-0.19,1
Cc1ccc(Cn2c(-n3nc(C)cc3C)nc3c2c(=O)[nH]c(=O)n3C)cc1,15,10,0.9,-0.22,0.8
